Several values for one entry are separate records, joined by “and”; a condition that tells them apart may be missing. Identical values can stand only once. Activity calls are given as the source filed them.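 How the source made its calls, unless noted: active means fluorescence slope higher than the sample average by over 3 SD (cut at about -0.22 in these data, passing the limit was not always enough); inactive means the rest.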
Assays:
[1] = inhibitors of TNFa-induced NFkB p65 translocation, primary screen, imaging, HUVEC, MLSMR starter and 10KST1 sets (AID 438;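 active means inhibition above 20% together with a positive visual image hit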;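 further: compound added about 3h40 before a 20 min TNFalpha stimulation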;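 on inhibition: signal is the nuclear over cytoplasmic p65 intensity ratio per well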); details: HUVEC TNFa-induced p65 nuclear translocation; cell count: measured here: nuclei count (cytotoxicity indicator), at 2.08 µM; inhibition: at 2 µM, stronger effect = higher value, 0% TNFa-plus-vehicle, 100% no-TNFa wells
[2] = inhibitors of E-selectin induction by TNFa, primary screen, imaging, HUVEC, immunofluorescence, MLSMR starter and 10KST1 sets (AID 487;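 active means visually confirmed hit in the image check and inhibition above 20%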;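 on inhibition: signal is fraction of cell area covered by stained E-selectin grains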;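 on nuclei count: 100% = median nuclei count of all wells on the same plate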); details: HUVEC TNFalpha-induced E-selectin immunofluorescence imaging, at 2 µM; inhibition: stronger effect = higher value; nuclei count: measured here: cell number, toxicity
[3] = DUSP6 inhibitors restoring Erk phosphorylation by chemical complementation, primary imaging in DUSP6-transfected HeLa (AID 609;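 active means compounds giving at least 50% inhibition in the cell-based MKP-3 phosphatase rescue imaging test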;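 on inhibition: phospho-Erk level distribution per well compared with pooled transfected vehicle control wells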); details: HeLa MKP-3 transfected, phospho-Erk imaging KS statistic, at 10 µM, cells stimulated with TPA for 15 min
[4] = biological target: Dual specificity protein phosphatase 6 (Homo sapiens) (UniProt Q16828); assay: as above; details: HeLa MKP-3 transfected, phospho-Erk imaging KS statistic; at 10 µM; stronger effect = higher value; cells stimulated with TPA for 15 min
Chain of Dual specificity protein phosphatase 6 (Homo sapiens) (Q16828 whole entry, looked up): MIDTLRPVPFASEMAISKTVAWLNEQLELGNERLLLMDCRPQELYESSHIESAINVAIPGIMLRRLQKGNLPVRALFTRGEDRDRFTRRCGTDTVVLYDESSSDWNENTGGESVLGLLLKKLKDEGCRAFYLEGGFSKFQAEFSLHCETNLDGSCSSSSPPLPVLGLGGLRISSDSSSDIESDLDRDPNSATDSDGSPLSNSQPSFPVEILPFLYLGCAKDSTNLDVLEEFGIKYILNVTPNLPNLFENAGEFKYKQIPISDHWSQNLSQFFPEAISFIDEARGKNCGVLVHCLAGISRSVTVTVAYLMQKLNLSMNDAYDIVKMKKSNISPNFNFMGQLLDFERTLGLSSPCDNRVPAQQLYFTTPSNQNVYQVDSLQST

[5] = biological target: Voltage-gated potassium channel subunit beta-2 (Rattus norvegicus) (UniProt P62483); assay: KvBeta enzyme negative modulators, primary screen, biochemical, NADPH fluorescence (AID 622); details: recombinant KvBeta, 4-cyanobenzaldehyde reduction, at 10 µM, stronger effect = higher value;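 further: slope of raw intensity against log time taken from 70 to 1610 s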
Chain of Voltage-gated potassium channel subunit beta-2 (Rattus norvegicus) (P62483 whole entry, looked up): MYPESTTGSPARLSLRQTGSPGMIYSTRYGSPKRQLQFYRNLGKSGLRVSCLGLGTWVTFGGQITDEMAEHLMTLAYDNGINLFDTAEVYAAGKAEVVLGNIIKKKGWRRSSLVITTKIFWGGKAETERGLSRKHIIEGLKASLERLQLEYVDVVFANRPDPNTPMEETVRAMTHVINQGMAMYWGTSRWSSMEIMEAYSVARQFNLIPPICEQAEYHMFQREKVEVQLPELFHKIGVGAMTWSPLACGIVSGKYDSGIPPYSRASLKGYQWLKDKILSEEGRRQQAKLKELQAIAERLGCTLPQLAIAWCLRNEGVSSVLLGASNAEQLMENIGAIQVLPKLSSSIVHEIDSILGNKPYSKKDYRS

[6] = biological target: Voltage-gated potassium channel subunit beta-2 (Rattus norvegicus) (UniProt P62483); assay: KvBeta positive modulators, primary screen, biochemical, NADPH fluorescence (AID 623;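 active means NADPH fluorescence slope more negative than the mean of all samples by about 3 SD, 99.7% confidence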;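 further: fluorescence intensity change per second fitted from 20 to 320 s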); details: Recombinant KvBeta, NADPH fluorescence decrease slope, 10 min; at 10 µM; stronger effect = lower value
[7] = biological target: Muscarinic acetylcholine receptor M4 (Homo sapiens) (UniProt P08173); assay: compounds altering M4/GIRK thallium flux, either direction, primary screen, M4 allosteric agonist project, cell-based, HEK293 M4/GIRK, BTC-AM (AID 625;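 active means fluorescence slope after compound addition differing from the mean of all tested samples at 99.7% confidence, mostly higher but some lower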;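 further: thallium influx through GIRK channels coupled to M4 in HEK293 cells with BTC-AM dye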); details: at 10 µM, actives lie on both sides
Chain of Muscarinic acetylcholine receptor M4 (Homo sapiens) (P08173 whole entry, looked up): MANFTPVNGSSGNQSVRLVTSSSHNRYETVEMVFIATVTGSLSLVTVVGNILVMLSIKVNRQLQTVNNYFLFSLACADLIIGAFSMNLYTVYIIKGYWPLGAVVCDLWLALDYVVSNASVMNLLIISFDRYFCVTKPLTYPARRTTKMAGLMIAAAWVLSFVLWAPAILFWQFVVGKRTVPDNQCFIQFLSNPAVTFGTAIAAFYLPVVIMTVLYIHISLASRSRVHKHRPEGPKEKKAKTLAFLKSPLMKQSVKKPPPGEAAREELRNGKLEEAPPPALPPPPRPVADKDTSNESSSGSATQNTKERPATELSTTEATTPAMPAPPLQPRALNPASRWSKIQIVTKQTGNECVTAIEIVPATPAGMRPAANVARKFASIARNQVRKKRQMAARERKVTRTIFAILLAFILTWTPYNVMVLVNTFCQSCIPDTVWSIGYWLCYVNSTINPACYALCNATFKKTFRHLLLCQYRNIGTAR

[8] = inhibitors of larval lipid processing in zebrafish, primary screen, whole organism, PED6 fluorescence, gall bladder and intestine (AID 686;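 active means a full or partial loss of lipid-probe fluorescence in the fish gall bladder, intestine or both, judged by eye; inactive means no fluorescence loss, or compound toxic to the fish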;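 further: larvae 5 to 7 days old with five fish per well; signal comes from phospholipase A2 cleavage of quenched PED6 carried via bile; overnight exposure to compound and PED6 before scoring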); details: Zebrafish larvae PED6 lipid processing, fluorescence scoring; screened at 20 µM (by protocol)
[9] = inhibitors of Chlamydomonas gravitaxis, primary screen, whole organism, Chlamydomonas reinhardtii, WT vs cilia-less mutant, absorbance, 96-well (AID 463189;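 active means inhibition at or above 50% relative to wild type and mutant plate controls; inactive means inhibition below 50%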;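 further: 0% = wild type cc124 cells in DMSO and 100% = ciliumless bld1 mutant cells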); details: OD600 absorbance, 2 days, at 10 µM, stronger effect = higher value
[10] = biological target: Alpha-2C adrenergic receptor (Homo sapiens) (UniProt P18825); assay: modulators of alpha2C/GIRK thallium flux, primary screen, cell-based, HEK293 alpha2C/GIRK1/2 (AID 624;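 active means fluorescence slope after compound addition differing from the mean of all screened samples at 99.7% confidence, in either direction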;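 further: slope of fluorescence ratio to pre-addition baseline per second over 15 to 24 s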); details: thallium flux BTC fluorescence, at 10 µM, actives lie on both sides
Chain of Alpha-2C adrenergic receptor (Homo sapiens) (P18825 whole entry, looked up): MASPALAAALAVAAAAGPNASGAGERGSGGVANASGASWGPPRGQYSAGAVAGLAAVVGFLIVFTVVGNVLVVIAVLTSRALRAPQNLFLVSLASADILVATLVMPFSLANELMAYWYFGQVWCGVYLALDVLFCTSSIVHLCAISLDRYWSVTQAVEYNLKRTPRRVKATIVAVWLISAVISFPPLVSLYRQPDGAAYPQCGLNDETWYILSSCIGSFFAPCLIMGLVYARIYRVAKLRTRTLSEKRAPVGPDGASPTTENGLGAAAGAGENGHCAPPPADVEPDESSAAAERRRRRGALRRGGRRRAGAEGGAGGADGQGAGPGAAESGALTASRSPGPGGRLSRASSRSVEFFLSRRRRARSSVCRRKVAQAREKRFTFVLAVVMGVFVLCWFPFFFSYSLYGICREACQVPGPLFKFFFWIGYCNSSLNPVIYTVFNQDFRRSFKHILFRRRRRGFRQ

[11] = inhibitors of Sendai virus-induced IRF3 signaling, primary screen, TLR/RLR signaling modifier project, cell-based, Sendai virus stimulus, luciferase, 10K MLSCN set (AID 602276;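 active means inhibition at or above 50% at 10 µM; inactive means inhibition below 50%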;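 further: firefly luciferase from ISG56 promoter only with Renilla not read in this screen; 0% = Sendai virus plus DMSO and 100% = medium plus DMSO without virus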); details: HEK293 RL24 IRF3 luciferase reporter, at 10 µM, stronger effect = higher value
[12] = inhibitors of poly I:C-induced TLR3 signaling, primary screen, cell-based, poly I:C stimulus, luciferase, 10K MLSCN set (AID 602277;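 active means inhibition of the reporter signal at or above 50%; inactive means inhibition below 50%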); details: HEK293-TLR3 RL24 IRF3 luciferase reporter, at 10 µM, stronger effect = higher value
[13] = measured here: cell density z-score
[14] = measured here: nuclear c-Myc green intensity z-score
[15] = measured here: nuclear pErk red intensity z-score, stronger effect = higher value

SMILES	cell count [1]	inhibition [1]	inhibition [2]	nuclei count [2]	z-score [3, 13]	z-score [3, 14]	z-score [3, 15]	inhibition [4]	fluorescence slope [5]	NADPH fluorescence slope [6]	fluorescence slope [7]	outcome [8]	inhibition [9]	slope [10]	inhibition [11]	inhibition [12]
CC(C)(C)c1nnc2sc(SCC(=O)c3ccccc3)nn2c1=O	619	3.4% (inactive)	-55% (inactive)	105%	-1.21	-0.101	1.16	-7.67% (inactive)	-0.455 (inactive)	-6.8e-05 (inactive)	0.00537 (inactive)	inactive	11.5% (inactive)			
O=C(O)c1c[nH]c2ccc(S(=O)(=O)N3CCOCC3)cc12	597	-4.4% (inactive)	-208% (inactive)	144%	-0.324	-1.59	0.18	5.42% (inactive)	-0.496 (inactive)	-6.6e-05 (inactive)	0.00433 (inactive)	inactive	8.59% (inactive)			
CCC(NC(=O)Nc1ccc(O)cc1)(C(F)(F)F)C(F)(F)F	709	-9.4% (inactive)	18.3% (inactive)	156%	-0.865	0.673	0.754	-3.95% (inactive)	-0.448 (inactive)	-3.4e-05 (inactive)	0.00524 (inactive)	inactive	2.89% (inactive)			
C=CC(O)Cc1c(C)n[nH]c1C (stereo not drawn)	656	-7.1% (inactive)	-59.4% (inactive)	167%	-1.01	-0.115	-0.502	-9.66% (inactive)	-0.503 (inactive)	-6.2e-05 (inactive)	0.00568 (inactive)	inactive	11.7% (inactive)			
CCC(C(=O)Nc1ncn[nH]1)(C(F)(F)F)C(F)(F)F	692	5.8% (inactive)	-106% (inactive)	171%	0.655	0.101	-0.238	7.93% (inactive)	-0.479 (inactive)	-4.9e-05 (inactive)	0.0062 (inactive)	inactive	27.8% (inactive)			
Cn1c(=O)c2c(nc(NCC(O)CO)n2CCc2ccccc2)n(C)c1=O (stereo not drawn)	693	2% (inactive)	-108% (inactive)	172%	0.322	-1.96	-0.0564	19.8% (inactive)	-0.483 (inactive)	-1e-05 (inactive)	0.00665 (inactive)	inactive	24.7% (inactive)			
Cc1cc(NC(=O)CSc2nc(-c3cccnc3)ccc2C#N)no1	733	-10.3% (inactive)	-53% (inactive)	171%	0.472	0.655	-0.248	4.25% (inactive)	-0.414 (inactive)	-4.1e-05 (inactive)	0.00502 (inactive)	inactive	44.8% (inactive)			
CCN(CC)CC(=O)Nc1c(C)cccc1C	642 and 715	-6.5% (inactive) and -1% (inactive)	-39.3% (inactive) and -82.5% (inactive)	130% and 116%	-0.149 and 1.01	0.72 and -0.684	-0.101 and 0.844	15.3% (inactive) and 14.6% (inactive)	-0.457 (inactive) and -0.466 (inactive)	7.7e-06 (inactive) and -5.7e-05 (inactive)				0.00536 (inactive) and 0.0061 (inactive)	11.4% (inactive) and 10.3% (inactive)	39.6% (inactive) and 42.7% (inactive)
CC(NC(=O)NC(N)=O)(C(F)(F)F)C(F)(F)F	674	6.8% (inactive)	-84.9% (inactive)	109%	0.562	0.75	0.26	13.9% (inactive)	-0.534 (inactive)	-1.1e-05 (inactive)	0.00493 (inactive)	inactive	21.5% (inactive)			
COc1ccc(-n2ccc(=O)c3c2CCCC3=O)cc1	538	-18% (inactive)	-24.2% (inactive)	175%	0.411	1.24	0.919	-3.97% (inactive)	-0.383 (inactive)	-5.1e-05 (inactive)	0.00531 (inactive)	inactive	-7.89% (inactive)			
CCN1CCc2c(C#N)c(N3CCOCC3)nc(NCCO)c2C1	566	-9.7% (inactive)	-122% (inactive)	151%	1.19	-1.68	-1.24	-9.53% (inactive)	-0.456 (inactive)	-9.7e-05 (inactive)	0.0043 (inactive)	inactive	-3.77% (inactive)			
Cn1c(N2CCOCC2)nc2c1c(=O)n(Cc1ccc(Cl)cc1)c(=O)n2C	644	12.1% (inactive)	-31.1% (inactive)	101%	0.134	0.368	0.486	-2.09% (inactive)	-0.446 (inactive)	-3.4e-05 (inactive)	0.00452 (inactive)	inactive	-7.86% (inactive)			
c1ccc(CSc2nnc(SCc3ccccn3)s2)nc1	352	-20.9% (inactive)		173%	1.06	-1.17	0.36	3.66% (inactive)	-0.405 (inactive)	-5.6e-05 (inactive)		inactive	-2.59% (inactive)	0.00665 (inactive)		
Cc1ccc(-c2nnc(OCCN3CCOCC3)c3ccccc23)cc1	453	0.4% (inactive)	-85.1% (inactive)	167%	1.01	-0.803	-0.0262	4.37% (inactive)	-0.463 (inactive)	-2.6e-05 (inactive)	0.00559 (inactive)	inactive	30.5% (inactive)			
Cc1cc(/C(O)=C2\C(=O)C(=O)N(CCN(C)C)C2c2ccncc2)ccc1OCc1ccccc1 (stereo not drawn)	664	-0.2% (inactive)	9.6% (inactive)	174%	-0.686	0.247	-0.699	5.35% (inactive)	-0.481 (inactive)	-5.4e-05 (inactive)	0.00492 (inactive)	inactive	3.31% (inactive)			
CCCCCCn1c(SCCN2CCOCC2)nc2c1c(=O)[nH]c(=O)n2C	534	-16.2% (inactive)	-9.8% (inactive)	139%	0.497	0.889	0.83	13.4% (inactive)	-0.409 (inactive)	-4.3e-05 (inactive)	0.00545 (inactive)	inactive	27.5% (inactive)			
COC(=O)C(NC(C)=O)(Nc1nc2c(s1)CCCC2)C(F)(F)F (stereo not drawn)	370	-7.5% (inactive)	-63.7% (inactive)	193%	1.49	0.382	-1.06	5.42% (inactive)	-0.414 (inactive)	-0.000114 (inactive)	0.00554 (inactive)	inactive	-6.09% (inactive)			
COC(=O)c1[nH]c(C)c(/C(O)=C2\C(=O)C(=O)N(CCN3CCOCC3)C2c2cccnc2)c1C (stereo not drawn)	605	-1.2% (inactive)	-2.2% (inactive)	163%	-1.96	0.711	-3.8	-3.95% (inactive)	-0.46 (inactive)	-0.000197 (inactive)	0.00521 (inactive)	inactive	5.4% (inactive)			
